Assay outcomes from PubChem BioAssay.
CaV13 ICDI inh – Primary screen for inhibitors of IQ motif and Ca2+-dependent inactivation inhibitor domain binding in CACNA1D, Förster resonance energy transfer in living cells, …; HEK cells, CFP/YFP FRET ICDI-IQ, plate reader, 10 min; percent FRET-ratio fall versus neutral wells; inhibition, % at 12.3 µM; actives 0.098% (n = 340,000); AID 743397;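 active means mean replicate inhibition of at least 30% and at least 1% of replicates passing that level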;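 further: 0% = median of the neutral control wells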
ERAP1 inh – human ERAP1 aminopeptidase inhibitors, primary screen, biochemical, single point, plate reader. Endoplasmic reticulum aminopeptidase 1 (Homo sapiens), Q9NZ08. recombinant ERAP1, Leu-AMC fluorescence, 60 min. inhibition, % at 10.7 µM. actives 0.15% (n = 340,000). AID 652197, 2013;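 active means mean replicate inhibition of at least 30%, or all replicates individually reaching that 30% level; inactive means mean below 30% and not every replicate reaching it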;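 further: 0% = neutral control wells and 100% = L-leucinethiol positive control wells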
Ecoli rRNA inh – reduced GFP signal of wild-type E. coli, primary screen, bacterial rRNA inhibitor project, GFP/RFP fluorescence, OD600, single point; actives 1.6% (n = 350,000); GFP signal change (wild-type ribosome), % (test concentration not listed); E. coli WT GFP vs humanized-ribosome RFP mutants, 24 h; active compounds read low; DMSO median 0, no signal -100; AID 720706, 2013;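 active means significant combined selectivity score with lowered wild-type GFP, culture density cut under 30%, mutant RFP and density less affected; inactive means any of these conditions unmet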
INS-1E GSIS act – GLuc luminescence reporter in INS-1E cells, primary screen for activators of glucose-dependent secretion of insulin | INS-1E GLuc reporter insulin secretion, 2-3 h | activation, % at 16.6 µM | actives 0.61% (n = 370,000) | AID 743287, 2014;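 active means lowest replicate activation of at least 40%, so every replicate reaches that level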;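 further: 0% = median of neutral control wells and 100% = median of IBMX positive control wells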
DENV2 CPE rescue – inhibitors of DENV2 cytopathic effect, primary screen, cell-based, plate reader, single concentration; DENV2-infected cells, cytopathic effect rescue; CPE inhibition, % at 9.99 µM; actives 1.7% (n = 350,000); AID 651640, 2012; in the data active means CPE inhibition above about 20%, passing the limit was not always enough; tested in BHK-21 cells;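 further: 0% = median of neutral control wells and 100% = median of positive control wells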
PGC1a acetyl inh – inhibitors of PGC1a acetylation signal, primary screen, cell-based, U2OS, AlphaScreen, inhibitor mode | inhibition, % at 15.6 µM | actives 0.17% (n = 350,000) | AlphaScreen anti-acetyl-lysine; with virally co-expressed GCN5 acetyltransferase | AID 651687, 2012;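 active means every replicate shows inhibition of at least 40%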;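 further: 0% = neutral control wells and 100% = positive control wells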
An asterisk follows results filed as active; u = inconclusive; x = no result given. Shown are actives, neighbours in structure and some others; about 3.2% of the full set was active somewhere.

SMILES | CaV13 ICDI inh | ERAP1 inh | Ecoli rRNA inh | INS-1E GSIS act | DENV2 CPE rescue | PGC1a acetyl inh
CCCC(=O)N1CCC2(CC1)CN(C(=O)Nc1cccc(F)c1)[C@@H](CO)c1c2c2ccc(OC)cc2n1C | x | 0 | -2 | -27 | 0 | x
OC(CNCCc1ccc(C(F)(F)F)cc1)COc1cccc2ccccc12 (stereo unspecified) | -5 | x | x | 506* | x | 8
O=C(C[C@@H]1CC[C@H](NS(=O)(=O)c2ccc(F)cc2)[C@H](CO)O1)N1CCC(Cc2ccccc2)CC1 | x | -4 | -3 | -30 | 6 | 4
CC1CCN(S(=O)(=O)c2ccc(C(=O)Nc3nnc(C4=COCCO4)o3)cc2)CC1 | -6 | 7 | -23* | 16 | -3 | 2
C[C@@H]1CN([C@@H](C)CO)C(=O)c2cccc(NC(=O)C3CCOCC3)c2O[C@@H]1CN(C)S(=O)(=O)c1ccc(Cl)cc1 | x | -4 | -10 | -8 | -8 | 9
CC(C)CCN(C(=O)Nc1ccc(Cl)cc1)C1CCN(C(C)C)CC1 | -3 | -1 | -35* | -12 | 1 | 2
C[C@H]1CN([C@@H](C)CO)C(=O)Cc2cc(NC(=O)CCCCCC(=O)Nc3ccccc3N)ccc2O[C@@H]1CN(C)C(=O)Nc1ccc(F)cc1 | x | 2 | 5 | -6 | 0 | 5
O=C(O)c1ccccc1-c1c2cc(I)c(=O)c(I)c-2oc2c(I)c(O)c(I)cc12 | -4 | 106* | 70 | -19 | u | -16
COc1cc(NC(=O)CSCC(=O)Nc2cccc(C(F)(F)F)c2)c(Cl)cc1Cl | -7 | -1 | -31* | -51 | 7 | -28
C[C@@H]1CCCCO[C@H](CN(C)S(=O)(=O)c2ccc(F)cc2)[C@@H](C)CN([C@@H](C)CO)C(=O)c2cc(NS(C)(=O)=O)ccc2O1 | x | -6 | -3 | 6 | 29* | 7
COCC(=O)N1C[C@@H](C)[C@H](OC)CN(C)C(=O)c2cc(NC(=O)C3CCC3)ccc2OC[C@@H]1C | x | -3 | 3 | -5 | 23* | 4
C[C@H](CO)N1C[C@H](C)[C@@H](CN(C)C(=O)Nc2ccc(F)cc2)OCCCC[C@H](C)Oc2ccc(NS(=O)(=O)c3cn(C)cn3)cc2C1=O | x | -2 | -1 | 6 | -5 | -19
CC(C)(CO)CN1CCC(n2nccc2NC(=O)C2CCCC2)CC1 | -3 | -2 | 4 | -11 | 1 | -3
O=C(C[C@@H]1C[C@H]2c3cc(NC(=O)c4cccnc4)ccc3O[C@H]2[C@@H](CO)O1)NCc1ccncc1 | x | 6 | 1 | 2 | 2 | 2
Clc1cccc(OCCOCCN2CCNCC2)c1Cl | -4 | 4 | -16* | 6 | u | -6
COc1ccc(NC(=O)Nc2cccc3c2O[C@H](CN(C)C(=O)Nc2ccc4c(c2)OCO4)[C@H](C)CN([C@@H](C)CO)C3=O)cc1 | x | -1 | -42 | 0 | -1 | -1
CCc1cc(C(=O)c2ccc(OC)cc2)c(NC(=O)CC(C)(C)CC(=O)O)s1 | -4 | 9 | -28* | -13 | -9 | -7
C[C@H]1CN([C@@H](C)CO)C(=O)Cc2cc(NC(=O)NC3CCCCC3)ccc2O[C@@H]1CN(C)Cc1ccc2c(c1)OCO2 | x | 1 | -8 | -22 | 4 | -3
COc1ccc2c3c([nH]c2c1)[C@H](CO)N(C(=O)CN1CCOCC1)CC31CN(C)C1 | x | x | 7 | 13 | 11 | 6
CSc1nnc(-c2cc[n+](C)cc2)n1CCO | -3 | 102* | 0 | 7 | 0 | x
CCN(CC)CCN(C(=O)c1ccc(S(=O)(=O)N2CCCC2)cc1)c1nc2cc(C)cc(C)c2s1 | x | 5 | 10 | 40* | -3 | x
